In the library only some 2.9% were active in any assay of this set; here they are far more common.
Peg3 prom inh: inhibitors of Peg3 promoter. HeLa PEG-Prom luciferase reporter, luminescence, overnight. inhibition, % at 20 µM. 360,000 tested, 1.7% active. AID 588405;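 active = inhibition of at least 50% at 20 µM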
Shn3 inh set2: Schnurri-3 reporter inhibition in Clone20 osteoblasts; Clone20 osteoblast Shn3 3'UTR firefly luciferase, 24 h; inhibition, % at 12.5 µM; 360,000 tested, 0.52% active; AID 588674;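 active = mean inhibition of at least 75% with every replicate also reaching 75%; inconclusive = mean inhibition at least 75% but some replicate below; inactive = mean inhibition below 75%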
TRPM1 prom inh: inhibitors of MITF-driven TRPM1 promoter in melanoma cells | SK-MEL-5 TRPM1 promoter luciferase, 24 h | inhibition, % at 12.5 µM | 330,000 tested, 0.83% active | AID 488899;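 active = mean inhibition across replicates of 60% or more, whatever share of single replicates reaches that level; inconclusive = some that reach 60%, reason not given; inactive = mean inhibition across replicates below 60%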
CF NFkB inh: cystic fibrosis NF-kB activation inhibition. KKLEB NF-kB-GFP reporter, PAF-induced, GFP fluorescence overnight. inhibition, % at 5 µM. 360,000 tested, 0.86% active. AID 588850;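 active = at least 50% inhibition at 5 µM, scaled per plate between neutral and stimulator controls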;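 also: PAF is a Pseudomonas aeruginosa culture filtrate used as stimulus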
EBV LMP1 NFkB: Epstein-Barr LMP1 NF-kappaB reporter inhibition. LMP1-induced NF-kappaB luciferase reporter cells, luminescence. inhibition, % at 12.5 µM. 350,000 tested, 0.69% active. AID 504558; in the data active = inhibition above about 41%; inconclusive = no clear call, values can overlap the other calls
KKLEB tox: counter-screen for CF NF-kB inhibitors: cytotoxicity. KKLEB CF airway cells viability, ATPlite luminescence, overnight; stronger effect = lower value; cells stimulated with P. aeruginosa culture filtrate. activity change (cytotoxicity), % at 5 µM. 360,000 tested, 0.36% active. AID 602141;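 active = corrected activity change at or below -50% at 5 µM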
Of the large screens only hits and unclear results are named; the others gave an inactive call.

CCOC(=O)C1CCN(C2=C(NS(=O)(=O)c3ccc(Br)cc3)C(=O)c3ccccc3C2=O)CC1	none
CC(=O)c1ccc(NC(=O)c2noc3c2CCC3)cc1	EBV LMP1 NFkB 65
CC1(C)CCN2CCC(C)(C)c3c(O)ccc1c32	TRPM1 prom inh 64
CC(C)CCn1c(Sc2nc3ccccc3o2)nc2c1c(=O)[nH]c(=O)n2C	EBV LMP1 NFkB 57.4
Cc1ccc(C(C(=O)NCc2ccco2)N(C(=O)CNC(=O)c2cccs2)c2ccc(C)cc2)cc1 (stereo not drawn)	none
COc1ccc(C(=O)c2no[n+]([O-])c2C(=O)c2ccc(OC)cc2)cc1	Peg3 prom inh 66, CF NFkB inh 90, KKLEB tox -80
O=C(NCc1cc(C(F)(F)F)ccc1Cl)c1cccc2c1C(=O)c1ccc(N3CCC(N4CCCCC4)CC3)cc1S2(=O)=O	Peg3 prom inh 99 (no result: TRPM1 prom inh)
CCn1cc(C(=O)NCc2ccccc2)c(=O)c2cc(F)c(N3CCN(C(=O)c4ccco4)CC3)cc21	Peg3 prom inh 67.6
CC(C)NC(=O)C1(C)CCN1Cc1cccc(C#N)c1 (stereo not drawn)	none (no result: TRPM1 prom inh, EBV LMP1 NFkB)
COc1cc2c(cc1OC)CN(C(=O)CN1C(=O)c3ccc([N+](=O)[O-])cc3C1=O)CC2	none
COc1cc2nc(Nc3ccc(C)c(C)c3)nc(N)c2cc1OC	Peg3 prom inh 56
O=C(Nc1ccc2c(c1)OCCO2)C(c1ccnc2ccccc12)N1CCC(Cc2ccccc2)CC1 (stereo not drawn)	none (no result: TRPM1 prom inh, EBV LMP1 NFkB)
COc1cc(/C=N/O)ccc1Oc1ccc([N+](=O)[O-])cc1[N+](=O)[O-]	none
CSc1ccc(CN(C)C(=O)c2cccc(S(=O)(=O)N3CCN(Cc4ccccc4)CC3)c2)cc1	Shn3 inh set2 88.2
C[C@H]1CN([C@@H](C)CO)C(=O)CCCn2nncc2CO[C@@H]1CN(C)S(=O)(=O)c1cccc(F)c1	none (no result: TRPM1 prom inh)
CC(=O)c1cccc(NC(=O)COC(=O)Cn2cnc3ccccc32)c1	KKLEB tox -86
CCCc1ccc(Oc2cn[nH]c2-c2ccc(O)c(C)c2O)cc1	CF NFkB inh 53
COc1ccccc1-c1cc2nc(-c3ccccc3)cc(N3CCN(C(=O)c4ccco4)CC3)n2n1	Peg3 prom inh 73 (no result: TRPM1 prom inh)
Oc1ccc2ccccc2c1/C=N/Nc1nnc(-c2ncc[nH]2)c2ccccc12	Shn3 inh set2 92, EBV LMP1 NFkB 59
COc1ccccc1C(O)c1ncc(-c2cccc(C(F)(F)F)c2)[nH]1 (stereo not drawn)	none (no result: TRPM1 prom inh, EBV LMP1 NFkB)
O=C(c1ccccc1)N(CCCl)C(=O)N(CCCl)C(=O)c1ccccc1	none (no result: TRPM1 prom inh)
CC(=O)Nc1ccc(C=NNc2nnc(NN=Cc3ccc(NC(C)=O)cc3)c3ccccc23)cc1	EBV LMP1 NFkB 45
CC(C)/C=C/C(=O)N1CCC(N2CCC(C(=O)NCC3CCCO3)CC2)CC1 (stereo not drawn)	none (no result: TRPM1 prom inh)
CCNC(=S)N1CCN(c2nc(-c3ccc(F)cc3)cs2)CC1	none
COc1ccc(NC(=O)c2noc3c2CCC3)cc1	none
CC(c1ccon1)N(C)C(=O)c1cccc(OC2CCN(S(C)(=O)=O)CC2)c1 (stereo not drawn)	none (no result: TRPM1 prom inh)
CC(=O)NCC1(c2ccccc2)CCN(CCCC(=O)c2ccc(F)cc2)CC1	none (no result: TRPM1 prom inh)
COc1ccccc1N1CCN(C(=O)Cn2ncc3c([nH]c4ccccc43)c2=O)CC1	none
N#Cc1ccc(S(=O)(=O)N2CCCCC2c2cc(C(=O)NCc3cccnc3)no2)cc1 (stereo not drawn)	none (no result: TRPM1 prom inh, EBV LMP1 NFkB)
NC(=O)c1ccccc1N/C=C/C(=O)c1ccc(Cl)cc1Cl	KKLEB tox -65 (no result: Shn3 inh set2)
C[C@H]1CN([C@@H](C)CO)S(=O)(=O)c2ccc(Br)cc2O[C@H]1CN(C)C(=O)c1cccnc1	none (no result: TRPM1 prom inh)
Oc1ccc(N=Nc2ccc3c(c2)OCCO3)c2ncccc12	Shn3 inh set2 95, TRPM1 prom inh 73
NC(Cc1ccc(C(F)(F)F)cc1)c1csc(Nc2ccc(C(=O)c3ccccc3)cc2)n1 (stereo not drawn)	Peg3 prom inh 97 (no result: TRPM1 prom inh, EBV LMP1 NFkB)
Cc1cccc(NC(=O)/C(=C\c2ccc([N+](=O)[O-])o2)NC(=O)c2ccc(Cl)cc2)c1	Peg3 prom inh 55.8
CC(=O)Nc1ccc(Sc2ccc([N+](=O)[O-])o2)cc1	Peg3 prom inh 97, Shn3 inh set2 99, TRPM1 prom inh 95, CF NFkB inh 90, KKLEB tox -50
CC(=O)c1ccc(OCC(=O)N2CCCC2c2ccc3c(c2)OCCCO3)cc1 (stereo not drawn)	none

Compound activity: PubChem, several laboratories
